Results as given in PubChem BioAssay (EPA / NIEHS).
Several values for one entry are separate records, joined by “and”; a condition that tells them apart may be missing. Equal values may be shown once. Records with an inconclusive call do not appear. Some structures have more than one record in an assay (separate samples or runs), and their calls can disagree. Activity calls are given as the source filed them. Rule for the calls: active = hit-call score of the fitted dose curve at least 0.9, where 1 is the maximum; inconclusive = response in the unintended direction; inactive = score below 0.9.

What was measured:
[1] = molecular target: bovine Estrogen Receptor (ER), ESR1 (gene 407238) (UniProt P49884); assay: NVS_NR_bER: NovaScreen (NVS) Nuclear Receptor Binding Assay for bovine Estrogen Receptor (ER) (AID 2283345);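 note: actives lower the bound radioligand count which means they displace the ER ligand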
Outline: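 Cell-free radioligand binding with receptor from bovine uterine membranes, read by scintillation counting 18 h after dosing. Loss of specific binding was scored against DMSO; primary screen at 25 uM in duplicate, actives then run as concentration series.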

[2] = molecular target: Estrogen receptor (Homo sapiens) (UniProt P03372); assay: NVS_NR_hER: NovaScreen (NVS) Nuclear Receptor Binding Assay for human Estrogen Receptor (ER) (AID 2283348)
Outline: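 Scintillation signal from bound radioligand was measured 18 hours after chemical addition to cell-free MCF7 protein extracts, with DMSO as baseline. Activity was scored as signal loss; compounds ran first at 25 uM in duplicate.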

[3] = molecular target: Estrogen receptor (Homo sapiens) (UniProt P03372); assay: OT_ER_ERaERa_1440: Odyssey Thera (OT) 24-hour HEK293T Protein-Complementation Assay for Estrogen Receptor-alpha/-alpha Homodimer (AID 2283349);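 note: hits raise fluorescence above DMSO for agonists and antagonists alike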
Outline: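 Protein-fragment complementation between two human ERα ligand-binding domains (aa 310-547) in stably transfected HEK293T cells was monitored after 24 h treatment, using fluorescence intensity relative to vehicle controls.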

[4] = molecular target: Estrogen receptor (Homo sapiens) (UniProt P03372); assay: OT_ER_ERaERa_0480: Odyssey Thera (OT) 8-hour HEK293T Protein-Complementation Assay for Estrogen Receptor-alpha/-alpha Homodimer (AID 2283351);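 note: rise in fluorescence from reassembled reporter fragments on ERα LBD homodimer in nucleus or whole cell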
Outline: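 HEK293T cells stably expressing the human ERα ligand-binding domain (aa 310-547) as a homodimer PCA were dosed with compound for 8 h. Gain of fluorescence intensity versus DMSO vehicle was read by laser scanning cytometry.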

[5] = molecular target: Androgen Receptor/SRC-1 Co-activator, AR (gene 367) (UniProt P10275); assay: OT_AR_ARSRC1_0960: Odyssey Thera (OT) 16-hour HEK293T Protein-Complementation Assay for Androgen Receptor/SRC-1 Co-activator (AID 2283353);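 note: actives raise the signal above DMSO so potency reflects increased AR and SRC-1 complex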
Outline: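 HEK293T cells stably expressing AR and SRC-1 fused to split Venus YFP fragments via (Gly4Ser)2 linkers were dosed for 16 h. Nuclear/cytoplasmic fluorescence ratio at 488 nm, ≥400 cells per image, fitted for gain of signal versus DMSO.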

[6] = molecular target: human Peroxisome Proliferator-activated Receptor alpha (PPARa), PPARA (gene 5465) (UniProt Q07869); assay: NVS_NR_hPPARa: NovaScreen (NVS) Nuclear Receptor Binding Assay for human Peroxisome Proliferator-activated Receptor alpha (PPARa) (AID 2283359);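 note: activity means loss of TR-FRET signal versus DMSO baseline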
Outline: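 Chemicals were first screened in duplicate at 25 uM, and active ones were retested across concentration series. Binding was monitored by TR-FRET one hour after dosing, with decreased signal against DMSO counted as activity.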

[7] = tested on: NCBI gene 100848466; assay: NVS_NR_bPR: NovaScreen (NVS) Nuclear Receptor Binding Assay for bovine Progextron Receptor (PR) (AID 2283343);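 for AC50: actives lower bound radioligand signal below DMSO meaning displacement of the label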
Outline: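 Membranes from bovine uterus; radiolabelled ligand plus test chemical; 18 h; scintillation read-out. Activity = signal loss vs DMSO. Primary: 25 uM, duplicate; secondary: concentration series.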

[8] = molecular target: Estrogen receptor beta (Homo sapiens) (UniProt Q92731); assay: OT_ER_ERbERb_0480: Odyssey Thera (OT) 8-hour HEK293T Protein-Complementation Assay for Estrogen Receptor-beta/-beta Homodimer (AID 2283357);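 note: active means signal gain over DMSO baseline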
Outline: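 Cells (HEK293T, stable ER-beta LBD PCA pair) are treated 8 hours, fixed and Draq5-stained; signal is fluorescence intensity increase relative to vehicle, fitted in the gain direction.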

[9] = molecular target: T1, Estrogen receptor (Homo sapiens) + Estrogen receptor beta (Homo sapiens) (UniProt P03372+Q92731); assay: OT_ER_ERaERb_0480: Odyssey Thera (OT) 8-hour HEK293T Protein-Complementation Assay for Estrogen Receptor-alpha/-beta Heterodimer (AID 2283352)
Outline: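 HEK293T cells expressing ER-alpha/ER-beta LBD fusions to complementary reporter fragments were dosed with compound for 8 hours. Heterodimer formation was read as increased nuclear (agonist) or nuclear plus cytoplasmic (antagonist) mean fluorescence intensity versus DMSO vehicle.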

[10] = molecular target: T1, Estrogen receptor (Homo sapiens) + Estrogen receptor beta (Homo sapiens); assay: OT_ER_ERaERb_1440: Odyssey Thera (OT) 24-hour HEK293T Protein-Complementation Assay for Estrogen Receptor-alpha/-beta Homodimer (AID 2283356);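 note: heteromer of ER alpha and ER beta binding domains; hits raise reporter fluorescence and both agonists and antagonists give an increase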
Outline: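 HEK293T cells stably expressing a PCA pair of ERα LBD (aa 310-547) and ERβ LBD (aa 263-489) were dosed for 24 h. Fluorescence intensity increase versus DMSO vehicle was fitted as gain-of-signal.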

[11] = molecular target: rat Gamma-Aminobutyric Acid Type A Receptor BDZ, alpha 6 site (GABARa6), Gabra6 (gene 29708) (UniProt P30191); assay: NVS_LGIC_rGABARa6: NovaScreen (NVS) Ligand-Gated Ion Channel Assay for rat Gamma-Aminobutyric Acid Type A Receptor BDZ, alpha 6 site (GABARa6) (AID 2283339)
Outline: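 Rat cerebellar membranes; radioligand binding, filtration and scintillation counting, read 1 h after dosing. Single-concentration duplicate screen at 25 uM, then concentration-response up to 50 uM for actives; loss of signal fitted versus DMSO baseline.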

[12] = molecular target: rat Glutamate, MK-801 Agonist Site (GluNMDA_MK801), Grin1 (gene 24408) (UniProt P35439); assay: NVS_LGIC_rGluNMDA_MK801_Agonist: NovaScreen (NVS) Ligand-Gated Ion Channel Assay for rat Glutamate, MK-801 Agonist Site (GluNMDA_MK801) (AID 2283340)
Outline: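 Radioligand binding at MK-801 site in rat forebrain membranes, 1.5 h incubation, filter-based scintillation counting. Initially 25 uM in duplicate; actives then run in concentration-response up to 50 uM, fitted for gain of signal versus DMSO.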

[13] = tested on: guinea pig Histamine Receptor (H2), gene 100729734; assay: NVS_GPCR_gH2: NovaScreen (NVS) G Protein-Coupled Receptor Assay for guinea pig Histamine Receptor (H2) (AID 2283342)
Outline: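 Radioligand displacement on guinea pig striatal membranes, 1 h after dosing, filter-based scintillation counting; loss of signal versus DMSO. Single-point screen at 25 uM in duplicate, then concentration-response up to 50 uM.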

[14] = molecular target: chimpanzee Androgen Receptor (AR), AR (gene 747460) (UniProt O97775); assay: NVS_NR_cAR: NovaScreen (NVS) Nuclear Receptor Binding Assay for chimpanzee Androgen Receptor (AR) (AID 2283346);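 note: radioligand displacement from AR measured by scintillation counting in a cell-free assay; a loss of bound radioligand signal versus DMSO counts as binding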
Outline: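 Cell-free competition binding with insect-cell (Sf9/Sf21) extracted chimpanzee AR; scintillation signal from lysate at 72 h. Screened in duplicate at 25 uM, then concentration-response for actives; fitting relative to DMSO.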

[15] = molecular target: PGR (gene 5241) (UniProt P06401); assay: NVS_NR_hPR: NovaScreen (NVS) Nuclear Receptor Binding Assay for human Progestron Receptor (PR) (AID 2283360);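 note: active means loss of bound radioligand signal versus DMSO baseline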
Outline: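 Cell-free radioligand binding using receptor protein extracted from T47D cells, read by scintillation counting 18 hours after dosing. Loss of signal relative to DMSO baseline indicates displacement; primary screen single concentration 25 uM in duplicate, actives followed in concentration series.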

[16] = molecular target: rat Glycine Receptor, Strychnine-sensitive (GlyRStrySens), Glra1 (gene 25674) (UniProt P07727); assay: NVS_LGIC_rGlyRStrySens: NovaScreen (NVS) Ligand-Gated Ion Channel Assay for rat Glycine Receptor, Strychnine-sensitive (GlyRStrySens) (AID 2283341)
Outline: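 Radioligand displacement on rat spinal cord membranes, 1 hr, filter scintillation read-out. Single-concentration duplicate screen at 25 uM; chemicals meeting threshold (e.g., 30% inhibition) rerun in concentration-response up to 50 uM. Loss of binding fitted versus DMSO.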

[17] = molecular target: Retinoic acid receptor alpha (Homo sapiens) (UniProt P10276); assay: NVS_NR_hRAR_Antagonist: NovaScreen (NVS) Nuclear Receptor Binding Assay for human Retinoic Acid Alpha Receptor Antagonism (RAR) (AID 2283358)
Outline: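 TR-FRET, cell-free, antagonist format; 2 h incubation after dosing; DMSO = baseline; signal loss fitted; 25 uM duplicate primary, then conc. series.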

[18] = molecular target: human Constitutive Androstane Receptor (CAR), NR1I3 (gene 9970) (UniProt Q14994); assay: NVS_NR_hCAR_Antagonist: NovaScreen (NVS) Nuclear Receptor Binding Assay for human Constitutive Androstane Receptor Antagonism (CAR) (AID 2283344)
Outline: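 Cell-free TR-FRET binding read 1 h after dosing, antagonist mode; loss of signal versus DMSO baseline. Primary screen in duplicate at a single 25 uM; actives retested in concentration series.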

Measured: AC50

Androgen Receptor/SRC-1 Co-activator, AR (gene 367), sequence (P10275 whole entry, looked up, the tested form may be a part): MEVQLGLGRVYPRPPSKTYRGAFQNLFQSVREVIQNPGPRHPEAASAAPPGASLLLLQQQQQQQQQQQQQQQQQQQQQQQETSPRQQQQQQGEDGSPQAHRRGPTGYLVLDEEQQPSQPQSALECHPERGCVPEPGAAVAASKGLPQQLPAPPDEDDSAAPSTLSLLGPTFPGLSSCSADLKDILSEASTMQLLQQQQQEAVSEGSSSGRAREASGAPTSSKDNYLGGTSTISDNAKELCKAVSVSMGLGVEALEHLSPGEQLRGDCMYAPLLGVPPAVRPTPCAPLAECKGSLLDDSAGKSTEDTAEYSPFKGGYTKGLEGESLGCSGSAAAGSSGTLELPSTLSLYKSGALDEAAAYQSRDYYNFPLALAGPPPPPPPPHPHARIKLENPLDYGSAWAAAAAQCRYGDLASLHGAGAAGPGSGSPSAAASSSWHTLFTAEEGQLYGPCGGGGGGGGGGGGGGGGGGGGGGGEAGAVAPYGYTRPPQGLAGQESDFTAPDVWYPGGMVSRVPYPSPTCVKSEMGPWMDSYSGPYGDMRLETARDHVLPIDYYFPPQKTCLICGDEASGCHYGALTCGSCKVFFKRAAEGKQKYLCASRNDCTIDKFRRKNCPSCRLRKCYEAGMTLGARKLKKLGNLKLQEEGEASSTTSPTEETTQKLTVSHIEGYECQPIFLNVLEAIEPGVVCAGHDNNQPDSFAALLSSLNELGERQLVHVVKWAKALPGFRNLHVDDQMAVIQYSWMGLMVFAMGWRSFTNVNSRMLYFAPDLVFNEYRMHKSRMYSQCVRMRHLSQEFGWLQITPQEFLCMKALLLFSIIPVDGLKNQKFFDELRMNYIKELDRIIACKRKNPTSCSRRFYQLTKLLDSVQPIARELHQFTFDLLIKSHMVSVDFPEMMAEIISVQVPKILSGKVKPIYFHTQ
human Peroxisome Proliferator-activated Receptor alpha (PPARa), PPARA (gene 5465), sequence (Q07869 whole entry, looked up): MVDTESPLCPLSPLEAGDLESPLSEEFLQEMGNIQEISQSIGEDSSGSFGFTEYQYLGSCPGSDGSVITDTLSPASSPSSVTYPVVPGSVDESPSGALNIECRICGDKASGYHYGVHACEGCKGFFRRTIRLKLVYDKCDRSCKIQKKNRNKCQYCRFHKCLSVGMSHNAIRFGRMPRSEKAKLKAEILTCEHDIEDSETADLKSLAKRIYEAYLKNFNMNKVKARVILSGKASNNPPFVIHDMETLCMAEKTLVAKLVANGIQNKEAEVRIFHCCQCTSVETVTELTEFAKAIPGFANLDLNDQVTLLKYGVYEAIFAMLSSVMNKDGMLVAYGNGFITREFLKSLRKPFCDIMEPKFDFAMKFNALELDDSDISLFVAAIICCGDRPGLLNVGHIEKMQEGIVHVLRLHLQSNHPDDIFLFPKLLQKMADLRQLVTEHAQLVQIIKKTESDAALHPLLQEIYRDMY
chimpanzee Androgen Receptor (AR), AR (gene 747460), sequence (O97775 whole entry, looked up): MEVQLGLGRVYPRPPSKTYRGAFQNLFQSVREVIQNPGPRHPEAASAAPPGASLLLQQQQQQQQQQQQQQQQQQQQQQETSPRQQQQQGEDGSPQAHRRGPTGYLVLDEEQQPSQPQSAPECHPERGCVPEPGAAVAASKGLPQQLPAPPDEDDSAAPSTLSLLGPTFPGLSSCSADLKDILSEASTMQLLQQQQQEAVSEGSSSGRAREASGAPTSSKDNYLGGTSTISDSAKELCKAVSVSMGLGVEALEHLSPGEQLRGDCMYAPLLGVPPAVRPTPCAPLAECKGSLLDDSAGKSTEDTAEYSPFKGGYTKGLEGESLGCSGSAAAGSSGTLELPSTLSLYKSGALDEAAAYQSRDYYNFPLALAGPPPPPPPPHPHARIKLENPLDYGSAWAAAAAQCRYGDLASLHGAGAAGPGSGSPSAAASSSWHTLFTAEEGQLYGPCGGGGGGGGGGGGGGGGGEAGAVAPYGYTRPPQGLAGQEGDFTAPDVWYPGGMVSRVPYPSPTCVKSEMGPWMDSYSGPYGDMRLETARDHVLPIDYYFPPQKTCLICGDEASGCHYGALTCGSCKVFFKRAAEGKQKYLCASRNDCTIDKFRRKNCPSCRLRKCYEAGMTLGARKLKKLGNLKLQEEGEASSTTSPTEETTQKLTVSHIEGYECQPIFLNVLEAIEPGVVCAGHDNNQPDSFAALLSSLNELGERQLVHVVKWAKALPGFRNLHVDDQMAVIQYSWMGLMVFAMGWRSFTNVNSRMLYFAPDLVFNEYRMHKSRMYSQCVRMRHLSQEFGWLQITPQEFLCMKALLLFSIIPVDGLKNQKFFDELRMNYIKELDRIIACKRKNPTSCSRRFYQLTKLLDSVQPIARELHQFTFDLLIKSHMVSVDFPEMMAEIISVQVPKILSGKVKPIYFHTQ
bovine Estrogen Receptor (ER), ESR1 (gene 407238), sequence (P49884 whole entry, looked up): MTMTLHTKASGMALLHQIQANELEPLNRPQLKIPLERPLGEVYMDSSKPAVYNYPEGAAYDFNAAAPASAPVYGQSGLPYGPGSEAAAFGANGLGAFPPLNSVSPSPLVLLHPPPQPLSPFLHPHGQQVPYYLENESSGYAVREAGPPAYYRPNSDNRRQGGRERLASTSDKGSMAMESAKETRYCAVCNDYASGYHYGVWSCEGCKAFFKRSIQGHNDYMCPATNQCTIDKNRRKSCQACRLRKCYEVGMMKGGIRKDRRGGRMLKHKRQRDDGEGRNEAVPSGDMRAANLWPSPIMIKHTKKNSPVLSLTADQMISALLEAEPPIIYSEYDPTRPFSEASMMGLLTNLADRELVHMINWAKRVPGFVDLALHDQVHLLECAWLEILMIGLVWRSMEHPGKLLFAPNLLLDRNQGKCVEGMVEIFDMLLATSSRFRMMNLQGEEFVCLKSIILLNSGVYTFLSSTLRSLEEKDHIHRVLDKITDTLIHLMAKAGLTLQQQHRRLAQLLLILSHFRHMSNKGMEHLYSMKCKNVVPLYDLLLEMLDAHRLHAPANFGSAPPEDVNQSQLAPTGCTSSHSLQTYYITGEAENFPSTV
Estrogen receptor beta (Homo sapiens), sequence (Q92731 whole entry, looked up, the tested form may be a part): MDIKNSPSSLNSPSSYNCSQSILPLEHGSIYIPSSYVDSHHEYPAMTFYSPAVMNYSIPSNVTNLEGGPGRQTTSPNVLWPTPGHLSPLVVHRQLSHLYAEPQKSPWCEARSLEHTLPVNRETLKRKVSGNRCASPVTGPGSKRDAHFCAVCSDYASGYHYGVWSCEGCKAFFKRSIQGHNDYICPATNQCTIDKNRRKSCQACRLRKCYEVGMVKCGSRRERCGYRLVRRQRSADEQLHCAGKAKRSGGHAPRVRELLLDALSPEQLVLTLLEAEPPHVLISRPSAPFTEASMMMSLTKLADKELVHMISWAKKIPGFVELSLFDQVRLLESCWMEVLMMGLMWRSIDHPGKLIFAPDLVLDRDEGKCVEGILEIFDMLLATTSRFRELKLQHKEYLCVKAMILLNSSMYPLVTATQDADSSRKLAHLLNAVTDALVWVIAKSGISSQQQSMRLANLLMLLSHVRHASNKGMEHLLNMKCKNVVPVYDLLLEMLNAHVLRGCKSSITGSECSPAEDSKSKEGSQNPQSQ
Estrogen receptor (Homo sapiens), sequence (P03372 whole entry, looked up, the tested form may be a part): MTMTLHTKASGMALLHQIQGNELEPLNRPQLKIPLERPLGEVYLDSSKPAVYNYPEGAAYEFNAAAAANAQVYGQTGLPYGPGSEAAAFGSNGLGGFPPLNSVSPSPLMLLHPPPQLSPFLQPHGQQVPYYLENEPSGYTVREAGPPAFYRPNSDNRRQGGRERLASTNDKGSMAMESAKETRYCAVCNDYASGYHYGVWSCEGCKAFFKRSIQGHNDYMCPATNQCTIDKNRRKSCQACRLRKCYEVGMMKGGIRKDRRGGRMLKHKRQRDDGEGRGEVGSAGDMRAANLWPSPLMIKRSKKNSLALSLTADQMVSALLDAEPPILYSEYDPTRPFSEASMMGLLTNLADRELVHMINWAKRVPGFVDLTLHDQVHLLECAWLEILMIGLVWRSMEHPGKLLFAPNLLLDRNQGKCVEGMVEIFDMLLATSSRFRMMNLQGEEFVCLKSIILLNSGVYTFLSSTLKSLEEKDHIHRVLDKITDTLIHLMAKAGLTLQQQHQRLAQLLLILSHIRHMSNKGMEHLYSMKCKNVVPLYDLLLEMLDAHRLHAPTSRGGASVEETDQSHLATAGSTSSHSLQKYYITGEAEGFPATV
PGR (gene 5241), sequence (P06401 whole entry, looked up): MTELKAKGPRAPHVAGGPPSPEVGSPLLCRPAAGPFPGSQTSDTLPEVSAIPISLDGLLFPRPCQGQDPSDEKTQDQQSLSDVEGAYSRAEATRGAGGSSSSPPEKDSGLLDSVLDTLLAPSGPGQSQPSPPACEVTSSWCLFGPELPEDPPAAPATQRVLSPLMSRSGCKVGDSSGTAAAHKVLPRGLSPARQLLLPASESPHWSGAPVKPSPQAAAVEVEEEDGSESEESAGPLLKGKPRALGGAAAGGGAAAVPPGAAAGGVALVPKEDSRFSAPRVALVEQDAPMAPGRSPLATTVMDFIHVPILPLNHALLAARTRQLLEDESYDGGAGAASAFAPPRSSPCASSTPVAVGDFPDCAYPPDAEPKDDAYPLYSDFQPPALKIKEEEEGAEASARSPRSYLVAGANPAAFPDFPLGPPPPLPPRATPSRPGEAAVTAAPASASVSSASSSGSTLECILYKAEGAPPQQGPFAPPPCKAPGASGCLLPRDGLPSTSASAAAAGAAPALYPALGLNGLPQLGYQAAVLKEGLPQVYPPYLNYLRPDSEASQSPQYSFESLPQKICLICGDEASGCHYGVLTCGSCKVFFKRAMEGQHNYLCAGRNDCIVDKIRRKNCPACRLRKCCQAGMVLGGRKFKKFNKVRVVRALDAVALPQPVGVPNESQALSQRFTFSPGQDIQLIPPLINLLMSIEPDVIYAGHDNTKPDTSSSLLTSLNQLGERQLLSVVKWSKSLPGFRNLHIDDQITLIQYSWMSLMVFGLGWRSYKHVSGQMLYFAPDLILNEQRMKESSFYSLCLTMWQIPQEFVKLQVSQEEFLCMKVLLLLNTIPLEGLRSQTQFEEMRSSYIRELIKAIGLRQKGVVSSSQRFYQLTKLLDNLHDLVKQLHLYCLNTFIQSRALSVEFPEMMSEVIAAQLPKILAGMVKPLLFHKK

ClC1=C(Cl)[C@]2(Cl)[C@H]3[C@H]([C@H]4C=C[C@H]3C4)[C@@]1(Cl)C2(Cl)Cl
inactive: [1] | [2]

COP(=O)(OC)O/C(=C\Cl)c1cc(Cl)c(Cl)cc1Cl
active: [5] 67.5 µM
inactive: [1] | [2] | [3] | [4] | [6]

ClCC(Cl)CCl
inactive: [7] | [1]

O=C(O)C(F)(F)C(F)(F)C(F)(F)C(F)(F)C(F)(F)C(F)(F)C(F)(F)C(F)(F)C(F)(F)C(F)(F)F
active: [7] 23.1 µM
inactive: [8]

COP(=S)(OC)Oc1cc(Cl)c(Br)cc1Cl
inactive: [1] | [2]

COC(=O)c1sccc1S(=O)(=O)NC(=O)Nc1nc(C)nc(OC)n1
inactive: [1] | [2] | [3] | [4] | [9] | [10] | [8]

CCC(=O)c1ccccc1
inactive: [11]

CC(C)(c1ccccc1)c1ccc(O)c(C(C)(C)c2ccccc2)c1
inactive: [1] | [2] | [3] | [4] | [9] | [6]
active: [10] 12 µM | [8] 2.61 µM

C(=NC1CCCCC1)=NC1CCCCC1
inactive: [1]

Cn1sc(Cl)cc1=O
inactive: [11] | [3] | [4] | [9] | [10] | [8]

CCN1CCC2(CC1)COc1cc3c(cc12)N(C(=O)c1ccc(-c2ccc(-c4nnc(C)o4)cc2C)cc1)CC3
inactive: [3] | [10] | [8]
active: [12] 39.1 µM | [13] 11.6 µM | [14] 16.8 µM | [5] 7.04 µM

NC(=O)O
inactive: [1] | [3] | [4]

CC(=O)[O][Hg][c]1ccccc1
active: [13] 11.4 µM | [14] 29.1 µM | [5] 1.86 µM
inactive: [2] | [3] | [4] | [10] | [8]

O=[N+]([O-])c1ccc2c3c(cccc13)CC2
inactive: [1]

C=C(C)C(=O)[O][Sn]([CH2]CCC)([CH2]CCC)[CH2]CCC
active: [13] 2.23 µM | [7] 3.89 µM | [14] 12.1 µM | [15] 3.42 µM
inactive: [1] | [2] | [3] | [4] | [9] | [10] | [8] | [6]

CCC[CH2][Sn]([CH2]CCC)([CH2]CCC)[O]C(=O)c1ccccc1
active: [14] 9.94 µM | [2] 2.94 µM
inactive: [1] | [3] | [4]

CCOP(=S)(OCC)SCSP(=S)(OCC)OCC
active: [4] 6.96 µM | [9] 10.7 µM | [10] 9.13 µM | [8] 14.7 µM
inactive: [1] | [2] | [3]

NNC(=S)NN
inactive: [1] | [2] | [3] | [4] | [10] | [8]

CCC(=O)C(CC(C)N(C)C)(c1ccccc1)c1ccccc1 (stereo not drawn)
inactive: [3] | [4] | [9] | [5] | [10] | [8]
active: [16] 18.1 µM | [13] 4.02 µM

Clc1ccc(COC(Cn2ccnc2)c2ccc(Cl)cc2Cl)cc1 (stereo not drawn)
inactive: [3] | [4] | [8]
active: [1] 0.7 µM | [14] 9.28 µM | [10] 11.8 µM | [17] 16.2 µM | [6] 39.8 µM

Clc1ccc(C2(Cn3cncn3)CC(Br)CO2)c(Cl)c1 (stereo not drawn)
active: [14] 7.36 µM | [10] 56.4 µM
inactive: [1] | [2] | [3] | [4] | [9] | [8]

Cc1ccccc1N
inactive: [18]

CCOC(=O)/C=C(C)/C=C/C[C@@H](C)CCCC(C)C
inactive: [1] | [2]

CCCCCCCCCCCCCCCC[n+]1ccccc1
inactive: [1]

COP(=S)(OC)Oc1ccc(Sc2ccc(OP(=S)(OC)OC)cc2)cc1
active: [2] 1.73 µM | [10] 48.4 µM | [6] 12.7 µM
inactive: [1] | [14] | [3] | [4] | [9] | [5] | [8]

C[C@]12CC[C@H](O)CC1=CC[C@@H]1[C@@H]2CC[C@]2(C)C(=O)CC[C@@H]12
active: [1] 3.16 µM | [14] 1.88 µM | [8] 3.91 µM

C[C@]12CCC(=O)C[C@@H]1CC[C@@H]1[C@@H]2CC[C@]2(C)[C@@H](O)CC[C@@H]12
active: [8] 6.23 µM and 10.7 µM and 5.44 µM | [15] 0.366 µM
inactive: [7] | [8]

CC(C)(c1ccc(OCC2CO2)cc1)c1ccc(OCC2CO2)cc1 (stereo not drawn)
inactive: [1] | [14] | [3] | [4] | [9] | [8] | [17]
active: [2] 14.2 µM | [5] 79.1 µM

C[C@H]1CCCC(=O)CCC/C=C/c2cc(O)cc(O)c2C(=O)O1
active: [1] 0.0119 µM | [2] 0.00245 µM | [3] 0.46 µM | [4] 0.291 µM | [9] 0.0558 µM | [10] 0.24 µM | [8] 0.0845 µM
inactive: [5]
